Values without a mark were called inactive. Records with an inconclusive call do not appear. Entries that show only a call come without a potency. Active and inactive are the calls of the source. Unless noted, calls come from the whole dose curve; as a rule, active = well fitted curve in the direction sought with a large enough effect in the repeat runs; inconclusive = weak or mixed curves; inactive = no such curve, though single readings can be large; an effect the other way counts as inactive or inconclusive.
What was measured:
[1] = qHTS assay to identify small molecule agonists of the hypoxia (HIF-1) signaling pathway - cell viability counter screen (AID 1224844; calls by dose curve; note: nearly all actives have a fitted effect of over 50% in size)
Outline: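 Viability counter screen: HRE-bla ME-180 cells plated 5 hrs before compound addition, treated 17 hrs at 37C and 5% CO2, then CellTiter-Glo added after the FRET reporter read; luminescence after 30 min.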

[2] = qHTS assay to identify small molecule agonists of H2AX (AID 1224845; active = well fitted activation curve with a large enough effect in the signal ratio in the repeat runs, not every such curve was filed as active; the % refers to the signal ratio)
Outline: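 Wild-type CHO-K1 cells plated overnight, then exposed 3 hr at 37C to compounds at 15 concentrations (0.76% DMSO). Lysed, then HTRF anti-pH2AX(S139)-cryptate/anti-H2AX-d2 detection after 24 hr at room temperature; emissions 665 and 620 nm.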

[3] = qHTS assay to identify small molecule agonists of the hypoxia (HIF-1) signaling pathway (AID 1224846; active = well fitted activation curve with a large enough effect in the signal ratio in the repeat runs, not every such curve was filed as active; the % refers to the signal ratio)
Outline: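 Agonist mode reporter screen. ME-180 cells stably expressing bla under HRE control received test compounds in DMSO for 17 hrs (37C, 5% CO2), and beta-lactamase activity was then detected with the CCF4-AM FRET substrate.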

[4] = qHTS assay to identify small molecule agonists of H2AX - cell viability counter screen (AID 1224847; calls by dose curve; note: top concentration of the series differs between compounds; nearly all actives have a fitted effect of over 30% in size)
Outline: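 Viability of CHO-K1 (wild type) cells after 3 hr compound exposure was measured by CellTiter-Glo luminescence.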

[5] = qHTS assay to identify small molecule antagonists of the estrogen related receptor (ERR) signaling pathway from Tox21 library (AID 1224848); note: nearly all actives have a fitted effect of over 50% in size; note: potency is the fitted concentration of half-maximal effect
Outline: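 Tox21 10K compounds in DMSO tested for ERR pathway antagonism in NTP's ERR cell line; 18 h, 37 C exposure; ONE-Glo luminescence.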

[6] = qHTS assay to identify small molecule agonists of the estrogen related receptor (ERR) signaling pathway from Tox21 library (AID 1224849; calls by dose curve; note: nearly all actives have a fitted effect of over 15% in size); settings: ERR reporter cell line, ONE-Glo luciferase, 18 h; at 92.4 µM (top of the series) unless noted
Outline: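 Quantitative HTS in agonist format: NTP ERR cell line, compounds transferred in DMSO after 6 h plating, 18 h incubation at 37 C, ONE-Glo luminescence endpoint.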

[7] = qHTS RealTime-Glo MT Cell Viability Assay in HEK293 cells - 32 hour (AID 1224868); note: nearly all actives have a fitted effect of over 50% in size; note: potency is the fitted concentration of half-maximal effect
Outline: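 Assay medium contained NanoLuc luciferase plus cell-permeant prosubstrate, added with HEK293 cells at 600 cells/well. After 5 h at 37 C/5% CO2 compounds were added; plates stayed at 37 C for 40 h with serial luminescence reads.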

[8] = qHTS RealTime-Glo MT Cell Viability Assay in HepG2 cells - 40 hour (AID 1224870); note: nearly all actives have a fitted effect of over 50% in size
Outline: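 HepG2 cells mixed with RealTime-Glo MT reagents (NanoLuc plus cell-permeant prosubstrate) were seeded at 600 cells/well, incubated 5 h at 37 C/5% CO2, then pinned with compounds in DMSO; nonlytic luminescence tracked viability during 40 h treatment.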

[9] = qHTS RealTime-Glo MT Cell Viability Assay in HepG2 cells - 24 hour (AID 1224867); note: nearly all actives have a fitted effect of over 50% in size
Outline: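 qHTS, HepG2, 600 cells/well, RealTime-Glo (NanoLuc + prosubstrate) added with cells; 5 h preincubation; DMSO compound addition; 37 C; luminescence at 0/8/16/24/32/40 h.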

[10] = A CellTox Green Cytotoxicity Assay to monitor cytotoxicity in HEK293 cells - 0 hour (AID 1224869); note: nearly all actives have a fitted effect of over 50% in size
Outline: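 Dead-cell fluorescence measured kinetically: asymmetric cyanine dye, HEK293, 600 cells/well, 5 h settle, 23 nL cpd/DMSO, 37 C, reads 0–40 h every 8 h.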

SMILES | Potency [1] | Potency [2] | outcome [3] | Potency [4] | Potency [5] | activity change, positive = activation [6] | Potency [7] | Potency [8] | Potency [9] | Potency [10]
CC1(C)COP(Oc2ccccc2)OC1 | inactive | inactive | inactive | inactive | inactive | 6.55% | inactive | inactive | – | –
Fc1ccc(C2(Cn3cncn3)OC2c2ccccc2Cl)cc1 (configuration not stated) | inactive | inactive | inactive | inactive | 48.6 µM (active) | – | 43.6 µM (active) | inactive | inactive | inactive
Cc1cc(C)nc(Nc2ccccc2)n1 | inactive | inactive | inactive | inactive | inactive | – | inactive | inactive | inactive | inactive
CC(=O)Nc1cc([As](=O)(O)O)ccc1O | inactive | inactive | inactive | inactive | inactive | -16.7% [at 42.5 µM] | inactive | inactive | inactive | inactive
CNC(=O)N(C)c1nc2ccccc2s1 | inactive | inactive | inactive | inactive | inactive | – | inactive | inactive | inactive | inactive
CC1CCC(=O)O1 (configuration not stated) | inactive | inactive | inactive | inactive | inactive | -6.79% | inactive | inactive | – | inactive
CC(=O)CCc1ccc2c(c1)OCO2 | inactive | inactive | inactive | inactive | inactive | – | inactive | inactive | inactive | inactive
CCCCc1c(C)nc(NCC)[nH]c1=O | inactive | inactive | inactive | inactive | inactive | 5.33% | – | inactive | inactive | inactive
COc1cc(OC)nc(NC(=O)NS(=O)(=O)c2ncccc2OCC(F)(F)F)n1 | inactive | inactive | inactive | inactive | inactive | – | inactive | inactive | inactive | inactive
ClC(Cl)(Cl)C(Cl)(Cl)Cl | inactive | inactive | inactive | inactive | – | – | inactive | inactive | inactive | inactive
CC1(C)C(=O)NC(=O)NC1=O | inactive | inactive | inactive | inactive | inactive | -0.272% | inactive | inactive | inactive | –
C[N+](=O)[O-] | inactive | inactive | inactive | inactive | inactive | 6.34% | inactive | inactive | inactive | inactive
C=CC1CC=CCC1 (configuration not stated) | inactive | inactive | inactive | inactive | – | – | inactive | inactive | inactive | –
c1ccc(N2CCNCC2)cc1 | inactive | inactive | inactive | inactive | – | – | inactive | inactive | – | inactive
CCN(CC)c1nc(C)cc(OP(=S)(OC)OC)n1 | inactive | inactive | inactive | inactive | – | – | inactive | inactive | inactive | inactive
[Cl][Sn]([Cl])([Cl])[Cl] | inactive | inactive | inactive | inactive | – | – | – | inactive | inactive | –
C#CCN1C(=O)COc2cc(F)c(N3C(=O)C4=C(CCCC4)C3=O)cc21 | inactive | inactive | inactive | inactive | – | – | inactive | inactive | inactive | inactive
CCOP(=S)(OCC)Oc1nc(Cl)n(C(C)C)n1 | inactive | inactive | inactive | inactive | – | – | inactive | inactive | – | inactive
CC(CCc1ccccc1)NC(C)C(O)c1ccc(O)cc1 (configuration not stated) | inactive | inactive | inactive | inactive | – | – | inactive | inactive | inactive | inactive
Cc1nc(N)nc(N)n1 | inactive | inactive | inactive | inactive | – | – | inactive | inactive | – | inactive
NC(=O)c1cc([N+](=O)[O-])cc([N+](=O)[O-])c1 | inactive | inactive | inactive | inactive | – | – | inactive | inactive | inactive | inactive
CCCSC(=O)Cl | inactive | inactive | inactive | inactive | – | – | inactive | inactive | inactive | inactive
CN1CCC(N(Cc2ccccc2)c2ccccc2)CC1 | inactive | inactive | inactive | inactive | – | – | inactive | inactive | inactive | –
CC1CN1P(=O)(N1CC1C)N1CC1C (configuration not stated) | inactive | inactive | inactive | inactive | – | – | inactive | inactive | inactive | –
COC(C)(C)C | inactive | inactive | inactive | inactive | – | – | inactive | inactive | inactive | inactive
[O]=[Cd] | inactive | inactive | inactive | inactive | – | – | inactive | inactive | inactive | inactive
CCCCP(CCCC)CCCC | inactive | inactive | inactive | inactive | – | – | inactive | inactive | – | inactive
CN1C[C@@H](NS(=O)(=O)N(C)C)C[C@@H]2c3cccc4c3c(cn4C)C[C@H]21 | inactive | inactive | inactive | inactive | – | – | inactive | inactive | inactive | inactive

Source: PubChem BioAssay (Tox21)
